# Measurements from ChEMBL document CHEMBL4513216, “Probing the Open Global Health Chemical Diversity Library for Multistage-Active Starting Points for Next-Generation Antimalarials” (ACS Infect Dis, 2020).
# The whole screen tested about 69,000 compounds, of which about 8,600 (12%) showed an effect of 50% or more. The list comes from a sample in which strong results are over-represented; it also holds similar structures and randomly drawn compounds.
# Tested on: Plasmodium berghei
# Experiment: Screen against P. berghei liver stage (PbLuc), transformed with Luciferase, at 10uM
# Assay type: functional, HepG2
# Settings: tested at 10 uM
row,SMILES,INHIBITION
1,CC(NCC(=O)NCC(=O)Nc1ccc(F)cc1)c1cccs1 (configuration not stated),0.734%
2,C[C@H]1CCCCN1CCCNc1nccc(-c2c[nH][nH]c2=O)n1,23.4%
3,COCc1noc(-c2cc(Cl)c3c(c2)OCCCO3)n1,19.8%
4,Cc1noc(C)c1-c1nc(C2CCCN(C(=O)CN)C2)ccc1CO (configuration not stated),37.1%
5,CCCn1ncc(-c2ccnc(NC3CC(C)(C)NC(C)(C)C3)n2)c1C,80.1%
6,O=C(NCCC(=O)N1CCCc2ccccc21)c1ccc(F)cc1F,11.6%
7,Cc1nn(C)c(C)c1C1CCCN1C(=O)c1cnc2onc(C)c2c1 (configuration not stated),-2.53%
8,O=C(NCCOc1ccc(C(F)(F)F)cn1)c1ccoc1,57.5%
9,CN(CC1Cc2ccccc2CN1C)c1nc(N)nc2c1CCNCC2 (configuration not stated),30.8%
10,Cc1cc2c(cc1Cl)C=CC1(CCN(C(=O)N3CCOCC3)CC1)O2,89.9%
11,CCc1ncnc2c1CCN(Cc1ccccn1)CC2,-9.48%
12,COc1ncccc1CN1Cc2nccn2CC(CN2CCCC2)C1 (configuration not stated),72%
13,COCCN1CC(C(=O)Nc2ccc3c(c2)CCC(=O)N3C)CC1=O (configuration not stated),-22.6%
14,OC(CN(Cc1ccccc1)Cc1ccon1)c1cccs1 (configuration not stated),70.1%
15,O=C1CN(c2ccc(C(=O)N3CCc4ccccc43)cn2)CCN1,49%
16,CCc1ccc(Cn2nccc2NC(=O)C2CCS(=O)(=O)C2)cc1 (configuration not stated),11.8%
17,COc1ccc(OC)c(C(O)CN2CCC(N3CCC(C)CC3)CC2)c1 (configuration not stated),12.3%
18,Cc1noc(NC(=O)c2ccc(C#N)cc2)n1,-0.96%
19,Cc1ccc(CC(=O)N2CC[C@@H]3CN(CCN(C)C)CCO[C@@H]3C2)cc1,47.8%
20,COc1ccccc1C1(CNC(=O)NCc2noc(C)n2)CC1,4.66%
21,COc1ncccc1C(=O)N1CCCC(n2ccnc2C)C1 (configuration not stated),54.7%
22,Cc1cc(C(=O)N2CCCC2c2c(C)nn(C)c2C)no1 (configuration not stated),23.5%
23,CCN(C(=O)CN1CCCN(c2nc(C)ns2)CC1)C1CC1,68.5%
24,CC(NC(=O)NCC1(O)CCC1)c1ccc(OCC2CC2)c(F)c1 (configuration not stated),13.4%
25,Cc1cnn(CC2CN(Cc3csc(C4CCCC4)n3)CCO2)c1 (configuration not stated),-6.44%
26,O=C(CCn1cnc2ccccc21)N1CCN2CCCCC2C1 (configuration not stated),40.1%

row,SMILES,INHIBITION
1,Cc1cccc2nc(C(=O)N3CCC4(CCC(=O)N(C)C4)CC3)c(F)n12,33.4%
2,c1ccc(Oc2ccc(OC34CCCN(CC3)C4)cc2)cc1 (configuration not stated),57.6%
3,COCC(=O)N1CC[C@H]2N(C)CC[C@@]2(C(=O)Nc2ccccc2)CC1,3.25%
4,CC(C)c1cc(NC(=O)CN2CCn3c(nnc3C3CC3)C2)on1,7.5%
5,Cc1cc(C(=O)N2CCC3(C2)CN(c2cccnc2)C(=O)CN3C)[nH]n1 (configuration not stated),22.4%
6,Cc1ccc(C(=O)N2CCCC(Cn3cc(C(C)(C)N)nn3)C2)s1 (configuration not stated),64%
7,CCN(CC)c1ccc(NC(=O)NCC2CCOC2)cn1 (configuration not stated),-45.3%
8,CCOc1ccnc(N2CCN(C(=O)c3cc[nH]n3)CC2)n1,-1.14%
9,CCc1cnc(N)nc1NC(C)c1ccc(C)c(C)c1 (configuration not stated),88.2%
10,Cc1nn(-c2ccccc2)c2nc(C(C)(C)CN3CCN(C)CC3)[nH]c12,8.08%
11,COc1cccc(CN2CC(O)CN(C(=O)C3CC3)CC2=O)c1OC (configuration not stated),-1.23%
12,O=C1COC2(CCN(Cc3ccc(F)cc3)CC2)CN1,-7.35%
13,CC(=O)N(Cc1ccsc1)c1ccccc1,24.2%
14,CCOCc1nc(N2CCOCC2)sc1C(=O)NCCCc1ccco1,24.5%
15,CCCN(CCn1c(=O)oc2ccccc21)CC1CC1,56.3%
16,CCc1ncc(C(=O)N2CCC(O)(CN3CCOCC3)C(C)(C)C2)cn1 (configuration not stated),10.9%
17,CC(C)NC(=O)CN1CCCNCC1,3.77%
18,Cc1cccc(C(=O)N2Cc3ccccc3C3(CCN(C)CC3)C2)n1,36.9%
19,CCN(C(C)=O)C(c1ccc(Cl)cc1)c1ccccn1 (configuration not stated),33.7%
20,Nc1nc2c(s1)C(c1c(F)cccc1Cl)CC(=O)N2 (configuration not stated),30%
21,NC(=O)CSc1nccc(-c2ccc3c(c2)OCO3)n1,-22.6%
22,COc1ccc(CCCC(=O)NCc2c(C)noc2C)cc1F,29.3%
23,Cc1cnc(C2(C)CCN(Cc3csc(C)n3)CC2)s1,6.32%
24,CCc1noc(C(C)N(C)CC(=O)Nc2ccc(Cl)c(C(F)(F)F)c2)n1 (configuration not stated),90.2%
25,COc1cc(CN(C)C(=O)NCC(=O)NC(C)C)ccc1SC,14.3%
26,CN(Cc1cc(C(C)(C)C)n[nH]1)C(=O)c1ccc2nccn2c1,48.3%

row,SMILES,INHIBITION
1,CCN(Cc1ccccc1)C(=O)CN1CCCC(Cn2cncn2)C1 (configuration not stated),63.9%
2,O=C(Nc1ccccc1F)C1=NN(c2ccccc2)C(=O)CN1,-73.1%
3,CC(C)c1nnsc1CNC(=O)C1CCN(C(=O)C2CCCC2)CC1,41.6%
4,CC(C)C(C(=O)N1CCC2(CC1)CN(C)C(=O)O2)c1ccccc1 (configuration not stated),56.3%
5,Cc1cc(C(F)(F)F)cc(N2C[C@@H](CN3CCOCC3)[C@@H](CO)C2)n1,53.2%
6,COCC1CN(Cc2ccc(OC)cc2)S(=O)(=O)c2cnccc2O1 (configuration not stated),13.9%
7,Cn1ncc2c1C(COCC1CC1)CN(c1ncc(F)cn1)C2 (configuration not stated),7.67%
8,CC(C)n1nc2c(cc1=O)CN(CCOc1ccc(C#N)cc1)CC2,-7.94%
9,Cc1cc(CN2C[C@@H]3CCCO[C@@H]3[C@H](NS(C)(=O)=O)C2)no1,-13%
10,Cc1cccc(OCCNC(=O)CN2CCCC2c2noc(C)n2)c1 (configuration not stated),6.905%
11,Cc1ccc(N2CCCC(NCCCS(C)(=O)=O)C2)nn1 (configuration not stated),14.9%
12,CN1CCOC(CNC(=O)Cc2coc(-c3ccccc3)n2)C1 (configuration not stated),-33.9%
13,Cc1cc(N2CCC(N(C)C(=O)Nc3ccccc3)CC2)nc(C)n1,4.71%
14,c1cc2nc(C3CCN(CC4CC4)CC3)nn2cc1N1CCCC1,8.47%
15,CC(C)CN1C[C@H]2N(c3ncccn3)CCC[C@@]2(C(=O)NCC2CC2)C1,56.6%
16,O=C(Cc1cccc(F)c1)N1CCc2ncnc(NC3CCC3)c2CC1,53%
17,O=C(c1ccc(Cl)cc1)N1CC2(CCNC2)OCc2ccccc21 (configuration not stated),39.1%
18,O=S(=O)(c1c(N2CCCC2)ccc2nonc12)N1CCCC1,17.7%
19,Cc1cc(C)nc(N2CCN(Cc3nccn3C)CC2)n1,7.52%
20,COCC1CC2(CCN(C(=O)c3cncc(C)c3)CC2)CO1 (configuration not stated),-26.1%
21,O=c1[nH]c(COc2ccccc2Cl)nc2c1CCNC2,2.15%
22,CCOCCCC(=O)NCc1ccc(N2CCCCC2)cc1,42.7%
23,Cc1cc(C(=O)NCc2cccnc2N2CCCC(O)C2)[nH]n1 (configuration not stated),34.5%
24,CCC1c2ccccc2CCN1CCNS(C)(=O)=O (configuration not stated),18%
25,O=C(Nc1ccc(CCN2CCOCC2)cc1)C1CC1,6.35%
26,CCc1nc(CN2CCCN(C(=O)c3ccccc3)CC2)cs1,-155%

row,SMILES,INHIBITION
1,COc1ccc(OCCN(C)S(=O)(=O)c2cnn(C)c2)cc1,11.5%
2,CNC(=O)C1CCC2(CCN(c3nncs3)CC2)CO1 (configuration not stated),61.9%
3,CC(NC(=O)CCCC(=O)c1cccs1)c1nnc2n1CCC2 (configuration not stated),7.12%
4,CC(C)c1nc(C2CCCN(C(=O)c3nccn4ccnc34)C2)no1 (configuration not stated),9.64%
5,CC(C)c1[nH]c2ncccc2c1CN1CCN(S(=O)(=O)N(C)C)CC1,-33.6%
6,COc1cccc(OC2CN(C(=O)Cn3nc4ccccc4n3)C2)c1,28.7%
7,CCN(CC)C(=O)Cn1c(=O)n(Cc2ccco2)c2ncccc21,51.5%
8,COc1ccc(CN2CC(=O)N(c3ccc(C)cc3)CC2C)cc1O (configuration not stated),43.2%
9,O=C(Cn1cccc(S(=O)(=O)N2CCCC2)c1=O)c1ccccc1Cl,16.6%
10,Cn1cccc1C(=O)N1CCC2(CC1)CN(c1ccccc1)C(=O)CO2,33.4%
11,COc1cccc(N2CC3(CCN(C(=O)NC(C)C)C3)CC2=O)c1 (configuration not stated),-11.2%
12,Cc1nc(CN2CCN(c3nc4c(s3)c(C)nn4C)CC2)cs1,73.9%
13,CCn1cc(CN2CCc3nc(-c4ccccn4)nc(O)c3C2)cn1,1.5%
14,Cc1c(NC(C)C(C)C)cccc1C(=O)NCc1nnc(C)n1C (configuration not stated),-20.8%
15,CC(C)N1CCc2c(C(=O)N3CCOCC3)nn(C)c2C1,42.1%
16,Cn1nc(C(=O)N2CCC(Oc3ccc(C#N)cn3)CC2)ccc1=O,25.8%
17,CC1CN(CCc2ccccn2)CCN1c1ccc2nncn2n1 (configuration not stated),15.6%
18,COc1ccc(CN2CCN(C(=O)c3ccc(C)n3C)CC2)cc1,46.2%
19,CCCc1nn(Cc2csc(CC)n2)c(=O)o1,61%
20,O=c1[nH]nc2c(N3CCCCCC3)nccn12,47.4%
21,CNS(=O)(=O)c1ccc(CNC(=O)N(C)CC(O)COC)cc1 (configuration not stated),36.3%
22,CC(NC(=O)NC1CCN(Cc2ccncc2)CC1)c1ccccc1F (configuration not stated),68.9%
23,O=C1CCC(=O)N1CCn1nnc(-c2cccc(Cl)c2)n1,-5.57%
24,CC(=O)N(C)C1CCN(c2ncc3c(n2)CCN3c2ccccc2)C1 (configuration not stated),9.4%
